Compound activity (PubChem)
NSD2 inh: NSD2 (human) methyltransferase inhibition; actives 0.54% (n = 310,000); NSD2 peptide methylation, AlphaScreen, 120 min; O96028; inhibition, % at 12.5 µM
INS-1E GSIS act: GLuc luminescence reporter in INS-1E cells, primary screen for activators of glucose-dependent secretion of insulin; INS-1E GLuc reporter insulin secretion, 2-3 h; activation, % at 16.6 µM; actives 0.61% (n = 370,000);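 active means lowest replicate activation of at least 40%, so every replicate reaches that level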;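 further: 0% = median of neutral control wells and 100% = median of IBMX positive control wells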
Wnt act: activates Wnt/beta-catenin signaling in a reporter cell assay | activator, plate reader | activation, % at 9.35 µM | actives 1.2% (n = 300,000); in the data active means activation above about 30%, passing the limit was not always enough; inconclusive means no clear call, values can overlap the other calls;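 further: 0% = neutral control wells and 100% = positive control wells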
MITF TRPM1 HTS: MITF TRPM1 promoter activation in melanoma cells. SK-MEL-5 TRPM1-promoter luciferase, 24 h; % of positive control, neutral wells = 0. activation, % at 12.5 µM. actives 0.75% (n = 300,000);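 active means mean activation of at least 80% with every replicate also reaching 80%; inconclusive means mean reaches 80% but some replicate falls short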;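 further: 0% = neutral control wells and 100% = parthenolide positive control wells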
miR122 inh: inhibitors of miR-122 in Huh7 cells; Huh7 miR-122 Renilla luciferase sensor, 48 h; neutral wells = 0, positive control = 100; activation (reporter increase), % at 12.5 µM; actives 0.3% (n = 340,000); AID 602342;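 active means mean replicate activation score at least 90 and every replicate individually at or above 90; inconclusive means only one of the two criteria met; inactive means neither criterion met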;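 further: higher luciferase means less miR-122 activity so hits act as miR-122 inhibitors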
DYRK1A inh: Dyrk1A (rat) kinase inhibition | ADP-Glo luminescence, NFATc1 peptide | inhibition, % at 12.5 µM | actives 0.43% (n = 310,000);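 further: plate controls were vehicle with enzyme for no effect and no enzyme for full effect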
Numbers without * were called inactive; ? = inconclusive; . = no result shown; [ ] = dose if it differs, or a comment. Only some compounds are listed: those with a hit (about 2.4% of all), similar ones and a draw of the others. Unless noted, no stated cut-off is given here; in the data, active means inhibition above about 50%; inactive means the rest.

SMILES	NSD2 inh	INS-1E GSIS act	Wnt act	MITF TRPM1 HTS	miR122 inh	DYRK1A inh
COc1cc(NC(=O)c2ccccc2Cl)ccc1NC(=O)c1ccco1	0	.	17	92*	-3	-10
c1ccc(OCCSc2nnnn2-c2ccccc2)cc1	-2	.	.	90*	.	7
CC(Cc1cccs1)NC(=O)Nc1ccc(Cl)cc1 (stereo not drawn)	-6	.	58*	51	18	2
CC(C)NC(=O)COC(=O)c1ccc(NS(=O)(=O)c2ccc3c(c2)OCCO3)cc1	0	.	.	.	280*	-4
O=C(O)c1ccccc1NS(=O)(=O)c1ccc(NNC(=S)Nc2ccc(OC(F)F)cc2)c([N+](=O)[O-])c1	110*	-29	-1	-10	.	-2
CC(C)NC(=O)Nc1ccc2c(c1)CC(=O)N([C@H](C)CO)C[C@H](C)[C@H](CN(C)Cc1ccc(Oc3ccccc3)cc1)O2	.	-34	.	.	0[16.7 µM]	.
COc1cccc(N/C=C/c2onc(C)c2[N+](=O)[O-])c1	2	52*	26	60	-4	9
COc1ccc2c3c(n(C)c2c1)[C@@H](CO)N(C(=O)c1ccccc1)CC31CN(Cc2ccccc2OC)C1	.	11	.	.	.	.
Cc1ccc(-c2nnc(SCC(=O)N3c4ccccc4NC(=O)C3(C)C)n2N)cc1	-2	.	-4	.	2	-3
Cc1ccc(C)c(C(=O)Nc2nc3ccccc3[nH]2)c1	-11	45*	-4	31	4	-2
COc1cc(S(=O)(=O)N2CCOCC2)ccc1NC(=O)CSc1n[nH]c(=O)[nH]c1=O	-4	27	-2	-3	144*	.
C[C@H]1CN([C@@H](C)CO)C(=O)c2cc(/C=C/c3ccccc3)cnc2O[C@@H]1CN(C)C(=O)c1ccc2c(c1)OCO2	.	-51	.	.	-8[16.7 µM]	.
O=C(N[C@@H]1CC[C@H](CCNS(=O)(=O)c2ccc(Cl)cc2)O[C@@H]1CO)c1cccnc1	.	8	.	.	.	.
Cc1cc(C(=O)Nc2ccc(Br)cn2)sc1C	-3	2	54*	.	-5	9
CC(C)NC(=O)N(C)C[C@H]1Oc2ccc(NC(=O)CCCCCC(=O)Nc3ccccc3N)cc2CC(=O)N([C@@H](C)CO)C[C@@H]1C	.	5	.	.	-2[16.7 µM]	.
CNC(=O)C[C@H]1CC[C@@H]2[C@@H](COc3ccc(NC(=O)c4cccs4)cc3C(=O)N2C)O1	.	7	.	.	25[16.7 µM]	.
O=C(Nc1ccc(N2CCN(C(=O)c3ccccc3)CC2)c(Cl)c1)c1ccc(Br)o1	-1	0	-4	-6	38	-8
CCc1ccc(-c2cc(C)no2)cc1S(=O)(=O)NCCc1ccc(OC)c(OC)c1	-1	-5	-3	12	132*	.
CC1CCCN(C(=O)c2ccc(-c3ccccc3Cl)o2)C1 (stereo not drawn)	0	-14	34*	140*	1	6
O=C(Nc1ccon1)c1ccc(Br)s1	1	-4	8	3	-3	5
CCC(=O)N[C@H]1C=C[C@@H](CC(=O)NCc2ccc(OC)cc2)O[C@@H]1CO	.	-2	.	.	20[16.7 µM]	.
COC(=O)c1cc(C)nc(Nc2nc(C(N)Cc3ccc(Cl)cc3)cs2)n1 (stereo not drawn)	2	.	641*	.	-6	.
COc1cc(NC(=O)CN2C(=O)C(=O)N(CC(C)C)C2=O)cc(OC)c1	0	43*	3	-10	10	1
O=C(COc1ccc(-c2ccccc2)cc1)N1CCN(S(=O)(=O)Cc2ccccc2)CC1	-3	.	-3	-27	99*	4
Cc1cc(=O)oc2cc(OCC(=O)Nc3nccs3)ccc12	-4	2	38*	53	2	1
SMILES	NSD2 inh	INS-1E GSIS act	Wnt act	MITF TRPM1 HTS	miR122 inh	DYRK1A inh
Cc1ccc(-c2ccc3c(c2)O[C@@H](CN(C)Cc2ccc(F)cc2)[C@@H](C)CN([C@@H](C)CO)S3(=O)=O)cc1	.	-31	.	.	-4[16.7 µM]	.
Cc1noc(C)c1S(=O)(=O)Nc1ccc2c(c1)C(=O)N([C@H](C)CO)C[C@H](C)[C@@H](CN(C)C(=O)c1ccccc1)OCCCC[C@H](C)O2	.	-11	.	.	0[16.7 µM]	.
O=C(Nc1ccccc1)N(CCCN1CCOCC1)Cc1cc2cc3c(cc2[nH]c1=O)OCCO3	2	.	.	15	-3	-7
CCOc1cc(/C=C(\CC(=O)O)c2nc3ccccc3s2)ccc1OC	-4	51*	-1	-10	.	-13
COC(=O)C1=C(C)N(Cc2cccc(C(F)(F)F)c2)C(=NCc2ccc(OC)cc2)NC1c1cccc(F)c1 (stereo not drawn)	.	84*	-27	.	.	.
O=C1CCC(=O)N1CCC(c1ccc(F)cc1)c1ccco1 (stereo not drawn)	6	-2	-1	0	-2	-2
Cc1nc(NC(=O)c2csc3ccccc23)sc1C	5	-11	42*	30	8	4
CCOc1ccc(NC(=O)COc2ccccc2)c([N+](=O)[O-])c1	-2	.	2	130*	-3	-2
COc1ccc(NN=Nc2ccc([N+](=O)[O-])cc2)cc1	-1	-3	8	99*	7	-2
COc1cc2[nH]c3c(Cl)ncnc3c2cc1OC	-1	54*	-4	14	-6	-3
N/C(=N\OC(=O)CCC1CCCC1)c1ccccn1	-2	-5	52*	33	.	2
O=C(CNC(=O)c1ccc(Cl)cc1Cl)NCC1CCCO1 (stereo not drawn)	-2	3	2	-5	1	0
Cc1ccc(OC(=O)COc2ccccc2)c(-n2nc3ccccc3n2)c1	-1	.	55*	37	5	4
COc1ccc2c3c(n(C)c2c1)[C@@H](CO)N(C(=O)C1CCCC1)CC31CCN(C(=O)CC2CC2)CC1	.	-17	.	.	.	.
CCN(CC)S(=O)(=O)c1ccc(NS(=O)(=O)c2cccc(C)c2)cc1	-1	.	39*	1	52	0
Cc1cc(/C=C(\C#N)C(=O)NCc2ccco2)c(C)n1-c1cccnc1	6	-11	-2	37	.	-9
Cc1cc(C)cc(NC(=O)Nc2ccc3c(c2)C(=O)N(C)[C@H]2CC[C@@H](CC(=O)O)O[C@H]2CO3)c1	.	0	.	.	-27[16.7 µM]	.
O=C(CN(C(=O)c1csnn1)c1ccc(Cl)cc1)NC1CCCC1	-1	20	14	12	.	-5
O=C(N/N=C/c1ccc(N2CCOCC2)cc1)c1cccs1	-9	15	56*	43	-1	1
COc1ccc(C(=O)NCCOc2ccccc2Cl)c(OC)c1OC	0	-21	?	89*	0	6
COc1ccc2c3c(n(C)c2c1)[C@@H](CO)N(Cc1cccc(Cl)c1)CC31CN(C(C)=O)C1	.	-2	.	.	.	.
CC1(C)CC(=O)c2c(O)cc(OCc3ccc(Br)cc3)cc2O1	-2	6	-1	87*	4	-6
CC(=O)Nc1ccc(C(=O)N2CCCCC2c2cc(C(=O)Nc3cccc(C#N)c3)no2)cc1 (stereo not drawn)	-3	-14	4	.	2	.
COc1ccc(-c2cc(-c3ccc(C)cc3)n[nH]2)c(O)c1	-1	-30	55*	68	4	9
CC(C)NC(=O)N[C@H]1CC[C@@H](CC(=O)O)O[C@H]1CO	.	-9	.	.	17[16.7 µM]	.
COc1ccc(-c2ccc(SCC(=O)c3cccs3)nn2)cc1OC	-2	43*	-1	9	.	.
O=C(C[C@@H]1CC[C@H]2[C@@H](COC[C@@H](O)CN2Cc2nccs2)O1)NCc1ccc(Cl)cc1	.	0	.	.	-3[16.7 µM]	.
